Laboratory results from PubChem BioAssay (EPA / NIEHS).
Calls of active or inactive are those of the source. The calls were made as follows: active = hit-call score of the fitted dose curve at least 0.9, where 1 is the maximum; inactive = score below 0.9.

Legend:
[1] = ATG_CRE_CIS: Attagene CIS-FACTORIAL HepG2 Assay for human cAMP Responsive Element (CRE) binding protein 3 (AID 2282926); details: HepG2 CRE cis-reporter, Attagene multiplexed mRNA; actives raise or lower the signal
Outline: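 Cells carrying cis-regulated reporter constructs respond through their own endogenous factors. After 24 h treatment, RNA is reverse-transcribed, amplified, labelled and sized by capillary electrophoresis; up- and down-regulation are both scored against vehicle.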

[2] = target: CCAAT/enhancer-binding protein beta (Homo sapiens) (UniProt P17676); test: ATG_C_EBP_CIS: Attagene CIS-FACTORIAL HepG2 Assay for human CCAAT/Enhancer Binding Protein (C/EBP) beta (AID 2282927); details: HepG2 Attagene cis-factorial transcription factor reporter; actives raise or lower the signal
Sequence of CCAAT/enhancer-binding protein beta (Homo sapiens) (P17676 whole entry, looked up): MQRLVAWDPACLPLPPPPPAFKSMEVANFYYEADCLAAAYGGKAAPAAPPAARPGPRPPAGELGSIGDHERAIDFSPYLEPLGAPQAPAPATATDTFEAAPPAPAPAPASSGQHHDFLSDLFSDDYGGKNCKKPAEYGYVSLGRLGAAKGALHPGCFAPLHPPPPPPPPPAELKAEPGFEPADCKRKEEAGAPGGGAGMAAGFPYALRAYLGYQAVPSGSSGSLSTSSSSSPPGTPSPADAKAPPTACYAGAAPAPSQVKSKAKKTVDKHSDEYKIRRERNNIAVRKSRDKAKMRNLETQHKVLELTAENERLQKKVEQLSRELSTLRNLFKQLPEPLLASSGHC
Outline: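 HepG2 transiently transfected with multiplexed reporter units under cis-regulatory promoters reporting endogenous C/EBPb activity. After 24 h exposure, reporter mRNA assayed by RT-PCR, fluorescent labelling, HpaI digestion and capillary electrophoresis; bidirectional fitting versus DMSO.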

[3] = ATG_CMV_CIS: Attagene CIS-FACTORIAL HepG2 Assay for human CMV (Internal Marker) (AID 2282928); details: HepG2 CMV promoter reporter, transcription factor profiling; actives raise or lower the signal;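 also: endpoint acts as a background internal control marker rather than a target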
Outline: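 Readout: fluorescent reporter cDNA fragments separated by capillary electrophoresis after RT-PCR and HpaI cut. Cells: HepG2 carrying transfected cis-promoter reporter constructs, dosed 24 h. Endpoint serves as background internal-marker control, fit bidirectionally versus DMSO.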

[4] = ATG_DR4_LXR_CIS: Attagene CIS-FACTORIAL HepG2 Assay for human Liver X Receptor (LXR), DR4 submotif (AID 2282929); details: HepG2 Attagene DR4 cis-reporter, mRNA transcription; actives raise or lower the signal
Outline: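 HepG2 cells transiently transfected with cis-promoter-driven multiplexed reporter units (DR4 element) were dosed for 24 h. Reporter mRNA was quantified by RT-PCR, fluorescent primer extension, HpaI digestion and capillary electrophoresis; bidirectional fitting versus DMSO baseline.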

[5] = target: Aryl hydrocarbon receptor (Homo sapiens) (UniProt P35869); test: ATG_Ahr_CIS: Attagene CIS-FACTORIAL HepG2 Assay for human Aryl Hydrocarbon Receptor (Ahr) (AID 2282930); details: HepG2 AhR cis-factorial reporter transcription; actives raise or lower the signal
Sequence of Aryl hydrocarbon receptor (Homo sapiens) (P35869 whole entry, looked up): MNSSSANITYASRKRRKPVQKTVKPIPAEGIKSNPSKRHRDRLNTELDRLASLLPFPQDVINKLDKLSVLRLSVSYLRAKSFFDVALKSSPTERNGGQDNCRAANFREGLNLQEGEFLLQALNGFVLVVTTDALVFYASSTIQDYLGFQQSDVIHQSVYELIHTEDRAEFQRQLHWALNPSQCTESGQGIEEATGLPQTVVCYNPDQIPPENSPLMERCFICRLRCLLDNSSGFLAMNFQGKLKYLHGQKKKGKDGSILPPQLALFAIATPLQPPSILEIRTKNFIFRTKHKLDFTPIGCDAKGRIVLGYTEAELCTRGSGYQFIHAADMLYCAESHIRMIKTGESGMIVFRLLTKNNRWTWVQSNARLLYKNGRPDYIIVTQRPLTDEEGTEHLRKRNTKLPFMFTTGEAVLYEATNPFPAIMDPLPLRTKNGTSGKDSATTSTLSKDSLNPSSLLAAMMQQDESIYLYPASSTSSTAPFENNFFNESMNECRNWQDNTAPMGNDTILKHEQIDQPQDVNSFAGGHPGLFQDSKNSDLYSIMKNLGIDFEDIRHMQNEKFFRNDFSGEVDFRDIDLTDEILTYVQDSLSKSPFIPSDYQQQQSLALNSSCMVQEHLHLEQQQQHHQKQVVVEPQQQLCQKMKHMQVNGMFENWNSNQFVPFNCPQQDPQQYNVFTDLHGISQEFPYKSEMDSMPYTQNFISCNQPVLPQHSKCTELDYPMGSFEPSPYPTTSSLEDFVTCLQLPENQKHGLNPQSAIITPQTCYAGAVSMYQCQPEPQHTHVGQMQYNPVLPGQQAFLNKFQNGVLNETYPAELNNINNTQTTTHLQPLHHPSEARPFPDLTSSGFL
Outline: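 HepG2 cells transiently transfected with cis-element-driven multiplexed reporter units; endogenous AhR activity read as reporter mRNA 24 h after dosing, via RT-PCR, 6-FAM labelling, HpaI digestion and capillary electrophoresis. Bidirectional fit relative to DMSO.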

[6] = ATG_AP_1_CIS: Attagene CIS-FACTORIAL HepG2 Assay for human Activator Protein 1 (AP-1) (AID 2282931); details: HepG2 Attagene cis-factorial AP-1 reporter mRNA; actives raise or lower the signal
Outline: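 HepG2 cells transiently transfected with cis-element-driven multiplex reporter units; 24 h compound exposure. Reporter mRNA quantified by RT-PCR, FAM-labelled fragments resolved by capillary electrophoresis; bidirectional fit versus DMSO baseline.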

[7] = ATG_AP_2_CIS: Attagene CIS-FACTORIAL HepG2 Assay for human Activator Protein 2 (AP-2) (AID 2282932); details: HepG2 AP-2 cis-reporter, Attagene transcription factor profiling; actives raise or lower the signal
Outline: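 Read-out: fluorescent reporter mRNA via RT-PCR and capillary electrophoresis, 24 h post-dose in transiently transfected HepG2. Endogenous factors drive cis-promoter reporters; gain or loss of signal fitted bidirectionally against DMSO.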

[8] = ATG_BRE_CIS: Attagene CIS-FACTORIAL HepG2 Assay for human Bone Morphogenetic Protein (BMP) Response Element (BRE) (AID 2282933); details: HepG2 BMP response element reporter, Attagene transcription factor profiling; actives raise or lower the signal
Outline: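 After a 24 h chemical treatment, transiently transfected HepG2 cells were lysed for RNA; reporter transcripts were quantified by fluorescent RT-PCR and capillary electrophoresis, normalised to DMSO.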

[9] = target: Retinoic acid receptor alpha (Homo sapiens) (UniProt P10276); test: ATG_DR5_RAR_CIS: Attagene CIS-FACTORIAL HepG2 Assay for human Retinoic Acid Receptor Alpha (RARE), DR5 submotif (AID 2282934); details: HepG2 Attagene cis-factorial RARE DR5 reporter, mRNA; actives raise or lower the signal;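 as to AC50: reporter responds to endogenous RAR alpha beta and gamma in HepG2 not RARA alone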
Sequence of Retinoic acid receptor alpha (Homo sapiens) (P10276 whole entry, looked up): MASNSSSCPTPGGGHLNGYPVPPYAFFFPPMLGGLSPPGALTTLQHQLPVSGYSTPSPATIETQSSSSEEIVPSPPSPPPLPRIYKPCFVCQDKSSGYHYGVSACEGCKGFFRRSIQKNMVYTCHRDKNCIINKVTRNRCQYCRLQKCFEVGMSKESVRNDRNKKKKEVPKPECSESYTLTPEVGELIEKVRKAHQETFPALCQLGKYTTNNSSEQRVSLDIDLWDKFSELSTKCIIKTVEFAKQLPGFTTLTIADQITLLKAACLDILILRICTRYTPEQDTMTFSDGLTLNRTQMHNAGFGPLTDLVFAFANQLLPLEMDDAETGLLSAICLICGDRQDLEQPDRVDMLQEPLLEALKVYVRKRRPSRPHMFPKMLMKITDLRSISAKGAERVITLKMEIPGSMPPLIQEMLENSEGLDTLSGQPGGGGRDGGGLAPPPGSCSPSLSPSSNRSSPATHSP
Outline: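 HepG2 cells transiently transfected with multiplexed reporter units; DR5 cis-element drives reporter through endogenous transcription factors. After 24 h dosing, reporter mRNA quantified by RT-PCR, fluorescent labeling, HpaI digestion and capillary electrophoresis; bidirectional fitting versus DMSO.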

[10] = target: Transcription factor E2F1 (Homo sapiens) (UniProt Q01094); test: ATG_E2F_CIS: Attagene CIS-FACTORIAL HepG2 Assay for human E2F Transcription Factor 1 (AID 2282935); details: HepG2 Attagene cis-reporter, E2F reporter RNA transcripts; actives raise or lower the signal
Sequence of Transcription factor E2F1 (Homo sapiens) (Q01094 whole entry, looked up): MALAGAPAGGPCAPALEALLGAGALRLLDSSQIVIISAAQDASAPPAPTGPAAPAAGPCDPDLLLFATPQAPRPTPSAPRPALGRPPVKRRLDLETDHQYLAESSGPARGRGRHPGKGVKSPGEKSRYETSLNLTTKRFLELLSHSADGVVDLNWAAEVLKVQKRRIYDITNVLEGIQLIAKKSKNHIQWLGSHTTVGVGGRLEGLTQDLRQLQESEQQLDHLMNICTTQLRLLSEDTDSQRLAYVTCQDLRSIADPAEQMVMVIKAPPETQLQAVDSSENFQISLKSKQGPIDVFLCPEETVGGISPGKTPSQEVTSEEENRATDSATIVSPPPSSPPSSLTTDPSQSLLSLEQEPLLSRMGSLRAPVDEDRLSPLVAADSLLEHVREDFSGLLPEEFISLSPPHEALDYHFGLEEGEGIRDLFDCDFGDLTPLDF
Outline: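 Transient MRTU transfection of HepG2; 24 h compound exposure; RNA → oligo(dT) RT → PCR → FAM label → HpaI cut → CE fluorescence. Gain/loss of signal fit against DMSO.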

[11] = ATG_E_Box_CIS: Attagene CIS-FACTORIAL HepG2 Assay for human Enhancer Box (E-box) (AID 2282936); details: HepG2 E-box cis-reporter transcription, actives raise or lower the signal
Outline: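 Transiently transfected HepG2, endogenous TF-driven reporters, 24 h dosing. Readout: RT-PCR plus capillary electrophoresis of fluorescent reporter fragments. Gain or loss of signal fitted bidirectionally against DMSO baseline.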

[12] = ATG_M_61_CIS: Attagene CIS-FACTORIAL HepG2 Assay for M61 Transcription Factor (Internal Marker) (AID 2282937); details: HepG2 Attagene CIS-FACTORIAL M61 internal marker reporter; actives raise or lower the signal
Outline: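 HepG2 cells transiently transfected with cis-element-driven multiple reporter transcription units, dosed for 24 h. Reporter mRNA measured by RT-PCR, 6-FAM primer-extension labelling, HpaI digestion and capillary electrophoresis; bidirectional fit versus DMSO baseline.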

[13] = ATG_EGR_CIS: Attagene CIS-FACTORIAL HepG2 Assay for human Early Growth Response 1 (EGR1) (AID 2282938); details: HepG2 Attagene CIS-FACTORIAL EGR reporter mRNA; actives raise or lower the signal
Outline: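 HepG2 cells transiently transfected with cis-promoter-driven multiplexed reporter transcription units; reporter mRNA measured 24 h after compound dosing by RT-PCR, 6-FAM primer extension, HpaI digestion and capillary electrophoresis. Bidirectional fit versus DMSO baseline.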

[14] = ATG_M_19_CIS: Attagene CIS-FACTORIAL HepG2 Assay for M19 Transcription Factor (Internal Marker) (AID 2282939); details: HepG2 Attagene CIS-FACTORIAL M19 internal marker reporter; actives raise or lower the signal
Outline: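 In this multiplexed cell assay, transiently transfected HepG2 reporter units report endogenous transcription-factor activity; after 24 hours of treatment, labelled reporter cDNA fragments are quantified by capillary electrophoresis and fitted bidirectionally against DMSO.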

[15] = ATG_ERE_CIS: Attagene CIS-FACTORIAL HepG2 Assay for Estrogen Response Element (ERE) (AID 2282940); details: HepG2 ERE cis-reporter, Attagene RNA transcript; actives raise or lower the signal
Outline: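 Measuring endogenous transcription factor output, the assay doses transfected HepG2 cells for 24 hours and quantifies reporter transcripts by fluorescent RT-PCR and capillary electrophoresis, with DMSO as baseline.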

Measured: AC50

OC[P+](CO)(CO)CO
inactive: all assays above

Fc1cccc(Cl)c1CCl
active: [1] 41.8 µM
inactive: all other assays above

O=C=Nc1ccc(Cl)cc1
inactive: all assays above

OCC(c1ccc(Cl)cc1)c1ccc(Cl)cc1
active: [3] 45.2 µM | [4] 50.2 µM | [6] 51.6 µM | [13] 53.2 µM | [14] 48.5 µM
inactive: all other assays above

CCOC(=O)CCN(SN(C)C(=O)Oc1cccc2c1OC(C)(C)C2)C(C)C
active: [4] 100 µM | [6] 151 µM | [8] 163 µM
inactive: all other assays above

C[C@@H]1O[C@@H](O[C@H]2C[C@@H](O)[C@]3(CO)[C@H]4[C@H](O)C[C@]5(C)[C@@H](C6=CC(=O)OC6)CC[C@]5(O)[C@@H]4CC[C@]3(O)C2)[C@H](O)[C@H](O)[C@H]1O
active: [1] 0.512 µM | [2] 0.0716 µM | [4] 0.207 µM | [6] 0.215 µM | [7] 0.119 µM | [9] 0.155 µM | [13] 0.0716 µM
inactive: all other assays above

CCCCCCCCCCCCCl
inactive: all assays above

O=C1c2ccccc2C(=O)C1C(=O)C(c1ccccc1)c1ccc(Cl)cc1 (stereo not given)
inactive: [2] | [4] | [7] | [10] | [11] | [15]
active: [1] 27.5 µM | [3] 13.7 µM | [5] 8.72 µM | [6] 5.27 µM | [8] 5.02 µM | [9] 8.58 µM | [12] 88.4 µM | [13] 13.1 µM | [14] 33.4 µM

Clc1ccc(C(Cl)(Cl)Cl)cn1
active: [5] 5.67 µM | [15] 2.86 µM
inactive: all other assays above

ClCCN1CCOCC1
inactive: all assays above
